Values joined by “and” are separate entries in the source; they are usually repeats but may differ in a detail not shown here. Equal entries are not always repeated. In all, about 5,500 compounds went through this assay and about 2,000 (36%) were called active. Roughly 18% stayed inconclusive and do not appear here. No stated cut-off is given here; in the data, active means normalized growth mostly below about 0.91 (no sharp cut-off); inconclusive means no clear call, values can overlap the other calls; inactive means mostly above about 0.92. Some of the results follow.
Test: chemical genetic growth profiling, strain panel (AID 1159580);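 further: tested at 20 µM; growth read once vehicle control cultures reached saturation at 30 °C; 1 = growth at the plate median or of vehicle wells; lower values mean less growth of the strain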
Conditions: S. cerevisiae deletion strains, growth OD

Measured: normalized growth

COP(N)(=O)SC (configuration not stated)
inactive: locus YAL013W, strain DEP1, hits give low values 1 | locus YAL021C, strain ccr4, hits give low values 0.981 | locus YAL026C, strain drs2, hits give low values 1.01 | locus YAL030W, strain snc1, hits give low values 1 | locus YBL061C, strain skt5, hits give low values 1.01 | locus YBR009C, strain hhf1, hits give low values 1.02 | locus YBR021W, strain FUR4, hits give low values 1.01 | locus YBR023C, strain chs3, hits give low values 1.01 | locus YBR171W, strain sec66, hits give low values 1 | locus YBR229C, strain ROT2, hits give low values 0.978 | locus YBR231C, strain swc5, hits give low values 1.01 | locus YBR279W, strain paf1, hits give low values 1.01 | locus YCL011C, strain gbp2, hits give low values 1 | locus YCL016C, strain dcc1, hits give low values 1 | locus YCL029C, strain bik1, hits give low values 1.01 | locus YCL061C, strain MRC1, hits give low values 0.997 | locus YCL069W, strain vba3, hits give low values 1 | locus YCR088W, strain abp1, hits give low values 1 | locus YDL005C, strain med2, hits give low values 1 | locus YDL035C, strain GPR1, hits give low values 1.01 | locus YDL040C, strain nat1, hits give low values 1.01 | locus YDL074C, strain BRE1, hits give low values 0.993 | locus YDL101C, strain DUN1, hits give low values 0.978 | locus YDL134C, strain PPH21, hits give low values 1.01 | locus YDL185W, strain tfp1, hits give low values 1.01 | locus YDL192W, strain arf1, hits give low values 1.01 | locus YDR001C, strain nth1, hits give low values 0.994 | locus YDR069C, strain doa4, hits give low values 1.01 | locus YDR101C, strain arx1, hits give low values 1 | locus YDR137W, strain rgp1, hits give low values 1.01 | locus YDR150W, strain NUM1, hits give low values 0.987 | locus YDR159W, strain sac3, hits give low values 1.02 | locus YDR162C, strain NBP2, hits give low values 0.993 | locus YDR195W, strain ref2 0.999 | locus YDR297W, strain sur2, hits give low values 1 | locus YDR318W, strain mcm21, hits give low values 1.01 | locus YDR334W, strain swr1, hits give low values 1 | locus YDR335W, strain msn5, hits give low values 0.998 | locus YDR388W, hits give low values 1.01 | locus YDR392W, strain spt3, hits give low values 1.01 | locus YDR502C, strain sam2, hits give low values 1.01 | locus YEL003W, strain gim4, hits give low values 1 | locus YEL037C, strain rad23, hits give low values 0.998 | locus YEL061C, strain CIN8 (second series), hits give low values 1.01 | locus YEL061C, strain CIN8, hits give low values 1 | locus YER015W, strain faa2, hits give low values 1.01 | locus YER016W, strain bim1, hits give low values 1.01 | locus YER110C, hits give low values 1.01 | locus YER111C, strain swi4, hits give low values 1.01 | locus YER155C, strain BEM2 (second series), hits give low values 1.02 | locus YER155C, strain BEM2, hits give low values 0.98 | locus YER167W, strain BCK2, hits give low values 1 | locus YFR010W, strain ubp6, hits give low values 0.994 | locus YGL078C, strain dbp3, hits give low values 1.01 | locus YGL086W, strain mad1, hits give low values 1.01 | locus YGL167C, strain pmr1, hits give low values 1.01 | locus YGL173C, strain kem1, hits give low values 1.02 | locus YGL227W, strain vid30, hits give low values 1.01 | locus YGL240W, strain doc1, hits give low values 1.02 | locus YGL248W, strain PDE1, hits give low values 1.01 | locus YGL253W, strain hxk2, hits give low values 0.997 | locus YGR078C, strain PAC10, hits give low values 0.997 | locus YGR135W, strain pre9, hits give low values 0.999 | locus YGR229C, strain SMI1, hits give low values 1 | locus YGR252W, strain gcn5, hits give low values 1.02 | locus YHR013C, strain ard1, hits give low values 0.994 | locus YHR027C, strain rpn1, hits give low values 1 | locus YHR030C, strain SLT2, hits give low values 0.986 and 1.05 | locus YHR079C, strain IRE1 (second series), hits give low values 1.02 | locus YHR079C, strain IRE1, hits give low values 1.07 | locus YHR094C, strain hxt1, hits give low values 1.01 | locus YHR129C, strain ARP1, hits give low values 0.998 | locus YHR142W, strain chs7, hits give low values 0.982 | locus YHR200W, strain rpn10, hits give low values 1.01 | locus YIL066C, strain RNR3, hits give low values 1.03 | locus YIL073C, strain SPO22, hits give low values 1.06 | locus YIL125W, strain kgd1, hits give low values 1 | locus YIR030C, strain dcg1, hits give low values 1.01 | locus YJL092W, strain hpr5, hits give low values 0.998 | locus YJL095W, strain BCK1 (second series), hits give low values 1.01 | locus YJL095W, strain BCK1, hits give low values 0.99 and 1.03 | locus YJL115W, strain asf1, hits give low values 1 | locus YJL129C, strain trk1, hits give low values 0.993 | locus YJL134W, strain LCB3, hits give low values 1 | locus YJL154C, strain vps35, hits give low values 0.998 | locus YJL164C, strain tpk1, hits give low values 1 | locus YJL166W, strain qcr8, hits give low values 1.01 | locus YJL168C, strain set2, hits give low values 1.01 | locus YJL187C, strain SWE1 (second series), hits give low values 1.01 | locus YJL187C, strain SWE1, hits give low values 1.01 | locus YJR043C, strain POL32, hits give low values 1.02 | locus YJR066W, strain TOR1, hits give low values 0.985

Source: PubChem BioAssay AID1159580 (chemical genetic matrix, 2015)
